Experimental findings from the supplement of paper PMC8975748 are described below.

SMILES strings stand for the structures. Structures can show the parent of a compound that is named as a salt.

The subject of one test is Saccharomyces cerevisiae BY4741 SeMeCo community. The test is described as follows: z-score of subpopulation abundance vs DMSO median, subpopulation auxotrophic for M; higher = larger share of this subpopulation than in DMSO controls. The settings on record: 10 µM; 24 h; SM minimal medium; subpopulation (auxotrophy): M. An outline of the steps:
(§1)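 A community of Saccharomyces cerevisiae BY4741 was built from four plasmids that each restored one auxotrophy and encoded a distinct fluorescent protein. Pre-grown overnight to OD600 1.0 and diluted to 0.3, it was dispensed at 70 µl into 384-well plates acoustically predosed with library drugs for a final 10 µM, and grown 24 h in minimal SM medium. Cells were then paraformaldehyde-fixed and imaged by automated confocal microscopy. Thresholds and autofluorescence correction came from single-auxotroph fluorescent strains, and each subpopulation's abundance was scored as a z-score relative to the vehicle-well median.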
Take `CC(C)Cc1ccc(C(C)C(=O)O)cc1` (stereo not drawn) [Ibuprofen Lysine]: the “z-score of subpopulation abundance” value was -0.7.
With `CN(C)CCc1c[nH]c2ccc(C[C@H]3COC(=O)N3)cc12` [Zolmitriptan], the “z-score of subpopulation abundance” value is -0.23.
Same read-out and setting: with `C[C@]12CC[C@@H]3c4ccc(O)cc4C[C@@H](CCCCCCCCC[S+]([O-])CCCC(F)(F)C(F)(F)F)[C@H]3[C@@H]1CC[C@@H]2O` (stereo partly drawn) [Fulvestrant] the figure was 0.89; with `COc1ccc(NS(=O)(=O)c2ccc(N)cc2)nn1` [Sulfamethoxypyridazine], -0.66; with `CNCCCN1c2ccccc2CCc2ccccc21` [Desipramine Hydrochloride], 1.14.
The same measure, in the same setting: next, `Oc1ccc([C@H]2COc3cc(O)ccc3C2)cc1` [Equol]: 0.37.
Same read-out and setting: with `Cc1[nH]c(=O)c(C#N)cc1-c1ccncc1` [Milrinone] the figure was -0.56; with `Cc1ccc(O)c([C@H](CCN(C(C)C)C(C)C)c2ccccc2)c1` [Tolterodine tartrate], 0.22.
With `CCN(CC)CCOC(=O)c1ccc(N)cc1` [Procaine], the “z-score of subpopulation abundance” value is -1.12.
On the same count and under the same terms, with `O=C(O)c1cc(/N=N/c2ccc(O)c(C(=O)O)c2)ccc1O` [Olsalazine Sodium] the figure was -0.62.
The same measure, in the same setting: with `CCC(C)(Oc1ccc(C2(c3ccc(OC(C)(CC)C(=O)O)cc3)CCCCC2)cc1)C(=O)O` (stereo not drawn) [Clinofibrate] the figure was 0.41; with `CN(C)[C@@H]1C(=O)C(C(N)=O)=C(O)[C@@]2(O)C(=O)C3=C(O)c4c(O)ccc(Cl)c4[C@@H](O)[C@H]3C[C@@H]12` [Demeclocycline HCl], -1.78; with `COc1cc2c(cc1OC)C(=O)C(CC1CCN(Cc3ccccc3)CC1)C2` (stereo not drawn) [Donepezil], 1.61.
As for `CCn1cc(C(=O)O)c(=O)c2cc(F)c(N3CCNCC3)nc21` [Enoxacin], the “z-score of subpopulation abundance” value was -0.85.
Take `NC(=O)[C@@H]1CC[C@@H]2CN1C(=O)N2OS(=O)(=O)O` [Avibactam sodium]: the “z-score of subpopulation abundance” value amounted to 0.79.
With `CN1[C@@H]2CC[C@H]1C[C@@H](OC(c1ccccc1)c1ccccc1)C2` [Benztropine mesylate], the “z-score of subpopulation abundance” value is -0.66.
The same measure, in the same setting: with `C#C[C@]1(O)CC[C@H]2[C@@H]3CCC4=CCCC[C@@H]4[C@H]3CC[C@@]21C` [Lynestrenol] the figure was -1.23.
Consider `CC(C)(C)C(=O)OCOC(=O)[C@@H]1N2C(=O)[C@@H](/N=C/N3CCCCCC3)[C@H]2SC1(C)C` [Pivmecillinam hydrochloride], for which the “z-score of subpopulation abundance” value is -0.74.
Still for that read-out and setting: with `OC(c1ccccc1)(c1ccccc1)C12CC[N+](CCOCc3ccccc3)(CC1)CC2` [Umeclidinium bromide] the figure was -0.28.
`OCc1ccccc1O[C@@H]1O[C@H](CO)[C@@H](O)[C@H](O)[C@H]1O` [Salicin]: the “z-score of subpopulation abundance” value was -0.14.
As for `CN(C)CCc1c[nH]c2ccc(Cn3cncn3)cc12` [Rizatriptan Benzoate], the “z-score of subpopulation abundance” value is -0.1.
Same read-out and setting: next, `OCCN(CCO)c1nc(N2CCCCC2)c2nc(N(CCO)CCO)nc(N3CCCCC3)c2n1` [Dipyridamole]: 5.88; `Cn1nnnc1SCC1=C(C(=O)O)N2C(=O)[C@@H](NC(=O)[C@H](OC=O)c3ccccc3)[C@H]2SC1` [Cefamandole nafate]: 0.49.
On the same count and under the same terms, with `CC(=O)[C@@]1(O)CC[C@H]2[C@@H]3C[C@H](C)C4=CC(=O)CC[C@]4(C)[C@H]3CC[C@@]21C` [Medroxyprogesterone] the figure was 0.07; with `CC[N+](CC)(CC)CC` [Tetraethylammonium bromide], 0.89.
Same read-out and setting: next, `CCC1(c2ccccc2)C(=O)NCNC1=O` [Primidone]: 0.8; `CCCCOc1cc(C(=O)OCCN(CC)CC)ccc1N` [Oxybuprocaine HCl]: 0.72; `C[N+]1(C)[C@@H]2CC[C@H]1C[C@@H](OC(=O)C(O)c1ccccc1)C2` (stereo partly drawn) [Homatropine Methylbromide]: -0.38.

For the next test the test system is unchanged. The test is described as follows: z-score of subpopulation abundance vs DMSO median, subpopulation auxotrophic for L; higher = larger share of this subpopulation than in DMSO controls. The settings on record: 10 µM; 24 h; SM minimal medium; subpopulation (auxotrophy): L. The procedure, abridged: as §1
For the molecule `CC(C)NC(=N)NC(=N)Nc1ccc(Cl)cc1` [Proguanil], the “z-score of subpopulation abundance” value is -1.12.
The same measure, in the same setting: with `Nc1nc(O)c2ncn(CCC(CO)CO)c2n1` [Penciclovir] the figure was -0.31; with `C=CC(C)(O)CCC=C(C)C` (stereo not drawn) [Linalool], -0.24; with `O=C(N[C@H](CO)[C@H](O)c1ccc([N+](=O)[O-])cc1)C(Cl)Cl` [Chloramphenicol], 0.12.
As to `CCCN1CCCC[C@H]1C(=O)Nc1c(C)cccc1C` [Ropivacaine], the “z-score of subpopulation abundance” value is -0.8.
For the molecule `Cc1onc(-c2ccccc2)c1-c1ccc(S(N)(=O)=O)cc1` [Valdecoxib], the “z-score of subpopulation abundance” value came out at 0.01.
The same measure, in the same setting: next, `CN1[C@@H]2CC[C@H]1C[C@@H](OC(=O)c1c[nH]c3ccccc13)C2` [Tropisetron]: 1.61.
Still for that read-out and setting: next, `CC[C@H]1OC(=O)[C@H](C)[C@@H](O[C@H]2C[C@@](C)(OC)[C@@H](O)[C@H](C)O2)[C@H](C)[C@@H](O[C@@H]2O[C@H](C)C[C@H](N(C)C)[C@H]2O)[C@](C)(O)C[C@@H](C)/C(=N\OCOCCOC)[C@H](C)[C@@H](O)[C@]1(C)O` [Roxithromycin]: -0.94; `COc1ccccc1N1CCN(CCCNc2cc(=O)n(C)c(=O)n2C)CC1` [Urapidil HCl]: -1; `O=C(O)c1cc(-c2ccc(F)cc2F)ccc1O` [Diflunisal]: 0.56.
In the case of `C=C[C@H]1CN2CC[C@H]1C[C@H]2[C@H](O)c1ccnc2ccc(OC)cc12` [Quinine HCl Dihydrate], the “z-score of subpopulation abundance” value was -0.67.
The same measure, in the same setting: with `Cc1nc(=O)c2cc(CN(C)c3ccc(C(=O)N[C@@H](CCC(=O)O)C(=O)O)s3)ccc2[nH]1` [Raltitrexed] the figure was -0.42; with `CC(C)Cc1ccc(C(C)C(=O)O)cc1` (stereo not drawn) [Ibuprofen Lysine], -0.17.
As to `CN(C)CCc1c[nH]c2ccc(C[C@H]3COC(=O)N3)cc12` [Zolmitriptan], the “z-score of subpopulation abundance” value was found to be 0.2.
As for `C[C@]12CC[C@@H]3c4ccc(O)cc4C[C@@H](CCCCCCCCC[S+]([O-])CCCC(F)(F)C(F)(F)F)[C@H]3[C@@H]1CC[C@@H]2O` (stereo partly drawn) [Fulvestrant], the “z-score of subpopulation abundance” value came to 1.23.
As to `COc1ccc(NS(=O)(=O)c2ccc(N)cc2)nn1` [Sulfamethoxypyridazine], the “z-score of subpopulation abundance” value was -0.07.
Same read-out and setting: with `CNCCCN1c2ccccc2CCc2ccccc21` [Desipramine Hydrochloride] the figure was 0.26; with `Oc1ccc([C@H]2COc3cc(O)ccc3C2)cc1` [Equol], -0.21; with `Cc1[nH]c(=O)c(C#N)cc1-c1ccncc1` [Milrinone], -0.03.
In the case of `Cc1ccc(O)c([C@H](CCN(C(C)C)C(C)C)c2ccccc2)c1` [Tolterodine tartrate], the “z-score of subpopulation abundance” value stood at 0.31.
Regarding `CCN(CC)CCOC(=O)c1ccc(N)cc1` [Procaine], the “z-score of subpopulation abundance” value is -0.42.
Still for that read-out and setting: next, `O=C(O)c1cc(/N=N/c2ccc(O)c(C(=O)O)c2)ccc1O` [Olsalazine Sodium]: -0.47.
In the case of `CCC(C)(Oc1ccc(C2(c3ccc(OC(C)(CC)C(=O)O)cc3)CCCCC2)cc1)C(=O)O` (stereo not drawn) [Clinofibrate], the “z-score of subpopulation abundance” value is -2.3.
The same measure, in the same setting: next, `CN(C)[C@@H]1C(=O)C(C(N)=O)=C(O)[C@@]2(O)C(=O)C3=C(O)c4c(O)ccc(Cl)c4[C@@H](O)[C@H]3C[C@@H]12` [Demeclocycline HCl]: -0.08.
As to `COc1cc2c(cc1OC)C(=O)C(CC1CCN(Cc3ccccc3)CC1)C2` (stereo not drawn) [Donepezil], the “z-score of subpopulation abundance” value came out at 0.86.
Same read-out and setting: next, `CCn1cc(C(=O)O)c(=O)c2cc(F)c(N3CCNCC3)nc21` [Enoxacin]: 1.22; `NC(=O)[C@@H]1CC[C@@H]2CN1C(=O)N2OS(=O)(=O)O` [Avibactam sodium]: 0.6; `CN1[C@@H]2CC[C@H]1C[C@@H](OC(c1ccccc1)c1ccccc1)C2` [Benztropine mesylate]: 0.17.
Consider `C#C[C@]1(O)CC[C@H]2[C@@H]3CCC4=CCCC[C@@H]4[C@H]3CC[C@@]21C` [Lynestrenol], for which the “z-score of subpopulation abundance” value was -0.78.
On the same count and under the same terms, with `CC(C)(C)C(=O)OCOC(=O)[C@@H]1N2C(=O)[C@@H](/N=C/N3CCCCCC3)[C@H]2SC1(C)C` [Pivmecillinam hydrochloride] the figure was 0.41.
The same measure, in the same setting: with `OC(c1ccccc1)(c1ccccc1)C12CC[N+](CCOCc3ccccc3)(CC1)CC2` [Umeclidinium bromide] the figure was 0.22.
Regarding `OCc1ccccc1O[C@@H]1O[C@H](CO)[C@@H](O)[C@H](O)[C@H]1O` [Salicin], the “z-score of subpopulation abundance” value stood at 0.38.
Same read-out and setting: next, `CN(C)CCc1c[nH]c2ccc(Cn3cncn3)cc12` [Rizatriptan Benzoate]: 0.9.
Still for that read-out and setting: next, `OCCN(CCO)c1nc(N2CCCCC2)c2nc(N(CCO)CCO)nc(N3CCCCC3)c2n1` [Dipyridamole]: 4.21; `Cn1nnnc1SCC1=C(C(=O)O)N2C(=O)[C@@H](NC(=O)[C@H](OC=O)c3ccccc3)[C@H]2SC1` [Cefamandole nafate]: 0.3.
On the same count and under the same terms, with `CC(=O)[C@@]1(O)CC[C@H]2[C@@H]3C[C@H](C)C4=CC(=O)CC[C@]4(C)[C@H]3CC[C@@]21C` [Medroxyprogesterone] the figure was 0.51.
Turning to `CC[N+](CC)(CC)CC` [Tetraethylammonium bromide], the “z-score of subpopulation abundance” value is -0.06.
The same measure, in the same setting: next, `CCC1(c2ccccc2)C(=O)NCNC1=O` [Primidone]: -0.17; `CCCCOc1cc(C(=O)OCCN(CC)CC)ccc1N` [Oxybuprocaine HCl]: 0.22; `C[N+]1(C)[C@@H]2CC[C@H]1C[C@@H](OC(=O)C(O)c1ccccc1)C2` (stereo partly drawn) [Homatropine Methylbromide]: -0.63.
